Measured values published in PubChem BioAssay AID1076 (NMMLSC, 2008).
Activity calls are given as the source filed them.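 How the source made its calls: active means cell event count below 40, meaning activity score above 60 where score is 100 minus count; inactive means the rest.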

Test: LNCaP cell loss by flow event count, confirmation, cytotoxicity control for prostate differentiation activator project, single point (AID 1076);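 further: counts scatter-gated live cells after medium removal discards detached dead cells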
Conditions: flow cytometry event count, 4 d, stronger effect = lower value

SMILES	cell event count (at 100 µM)	cell event count (event count, at 10 µM)
CCCCn1c2c(c3ccccc31)CCc1nonc1-2	134 (inactive)	128
O=C(NCCCN1CCN(c2ccccc2F)CC1)C1CCC(=O)N1C1CCCC1 (stereo not drawn)	60 (inactive)	62
CCN(CC)CCCNC(=O)c1cc2c(-c3ccc(Cl)cc3)nn(C)c2s1	13 (active)	71.5
COc1cccc(-c2cc(C(=O)N3CCN(C(c4ccccc4)c4ccccc4)CC3)no2)c1	440 (inactive)	402
Cc1ccccc1-c1nc(CN2CCC(C(=O)N3CCN(c4ccccn4)CC3)CC2)c(C)o1	73 (inactive)	190
Cc1ccc(C)c(N2CCN(C(=O)CCNC(=O)Cn3ccc4ccccc4c3=O)CC2)c1	76 (inactive)	148
Cc1cccc(-c2nc(CN3CCCC(C(=O)NC4CCCC4)C3)c(C)o2)c1 (stereo not drawn)	29 (inactive)	328
O=C(Nc1c(C(=O)N2CCOCC2)cnn1-c1ccccc1)c1ccco1	201 (inactive)	124
Cc1cccc(-c2nc(CN3CCCC(C(=O)NC4CCC(C)CC4)C3)c(C)o2)c1 (stereo not drawn)	5 (inactive)	138
Cc1oc(-c2cccc(Cl)c2)nc1CN1CCC(C(=O)NCCCN2CCCC2=O)CC1	166 (inactive)	190
CCN1CCN(C(c2cccs2)C(C)NS(=O)(=O)c2ccc(Br)cc2)CC1 (stereo not drawn)	17 (active)	62
CCOC(=O)C1=C(O)CCn2c1nc1ccccc12	206 (inactive)	257
CCOC(=O)c1[nH]c(C)c(C(=O)NC2CCCCCC2)c1C	63 (inactive)	112
COc1ccc(-c2nc(CN3CCC(C(=O)N4CCc5ccccc54)CC3)c(C)o2)cc1OC	16 (inactive)	298
